Experimental data from PubChem BioAssay AID1159580 (chemical genetic matrix, 2015).
In all, about 5,500 compounds went through this assay and about 2,000 (36%) were called active. Inconclusive results (about 18%) are left out. Rule as the data show it: active = normalized growth mostly below about 0.91 (no sharp cut-off); inconclusive = no clear call, values can overlap the other calls; inactive = mostly above about 0.92. This is one part of the list.

Assay: chemical genetic growth profiling, strain panel (AID 1159580);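 also: tested at 20 µM; growth read once vehicle control cultures reached saturation at 30 °C; 1 = growth at the plate median or of vehicle wells; lower values mean less growth of the strain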
Conditions: growth OD
[1] = S. cerevisiae deletion strains, locus YBR229C, strain ROT2, hits give low values
[2] = S. cerevisiae deletion strains, locus YCL061C, strain MRC1, hits give low values
[3] = S. cerevisiae deletion strains, locus YDL101C, strain DUN1, hits give low values
[4] = S. cerevisiae deletion strains, locus YDL134C, strain PPH21, hits give low values
[5] = S. cerevisiae deletion strains, locus YDR150W, strain NUM1, hits give low values
[6] = S. cerevisiae deletion strains, locus YEL061C, strain CIN8, hits give low values
[7] = S. cerevisiae deletion strains, locus YGR078C, strain PAC10, hits give low values
[8] = S. cerevisiae deletion strains, locus YHR030C, strain SLT2, hits give low values
[9] = S. cerevisiae deletion strains, locus YHR087W, strain rtc3, hits give low values
[10] = S. cerevisiae deletion strains, locus YJR043C, strain POL32, hits give low values
[11] = S. cerevisiae deletion strains, locus YJR075W, strain HOC1, hits give low values
[12] = S. cerevisiae deletion strains, locus YLR039C, strain RIC1, hits give low values
[13] = S. cerevisiae deletion strains, locus YLR058C, strain SHM2 (second series), hits give low values
[14] = S. cerevisiae deletion strains, locus YLR085C, strain ARP6, hits give low values
[15] = S. cerevisiae deletion strains, locus YLR262C, strain YPT6, hits give low values
[16] = S. cerevisiae deletion strains, locus YML094W, strain GIM5, hits give low values
[17] = S. cerevisiae deletion strains, locus YMR219W, strain ESC1, hits give low values
[18] = S. cerevisiae deletion strains, locus YMR263W, strain SAP30, hits give low values
[19] = S. cerevisiae deletion strains, locus YNL153C, strain GIM3, hits give low values
[20] = S. cerevisiae deletion strains, locus YNL298W, strain CLA4 (second series), hits give low values
[21] = S. cerevisiae deletion strains, locus YNL322C, strain KRE1, hits give low values
[22] = S. cerevisiae deletion strains, locus YNR030W, strain Alg12, hits give low values
[23] = S. cerevisiae deletion strains, locus YPL055C, strain LGE1, hits give low values
[24] = S. cerevisiae deletion strains, locus YPL241C, strain CIN2, hits give low values
[25] = S. cerevisiae deletion strains, locus YPR135W, strain CTF4, hits give low values

Measured: normalized growth

Cc1ccc(OCC(=O)NN)c2c1CCC2
inactive: [1] 1 | [2] 0.994 | [3] 1.03 | [4] 1.01 | [5] 1.01 | [6] 1.01 | [7] 0.989 | [8] 0.985 | [9] 1.04 | [10] 0.99 | [11] 0.989 | [12] 0.867 | [13] 1.01 | [14] 1.01 | [15] 0.913 | [16] 1.01 | [17] 0.991 | [18] 1.01 | S. cerevisiae deletion strains, locus YMR307W, strain GAS1, hits give low values 0.963 | [19] 1 | [20] 0.989 | [21] 0.997 | [22] 1.01 | S. cerevisiae deletion strains, locus YOL006C, strain TOP1, hits give low values 1.01 | [23] 1.01 | [24] 1.01 | [25] 0.982 | S. cerevisiae strains, strain wild type, hits give low values 1.01

Cc1cc(Br)c(OCC(=O)NN)c2c1CCC2
active: [12] 0.608 | [15] 0.584
inactive: S. cerevisiae deletion strains, locus YAL013W, strain DEP1, hits give low values 1 | [1] 1 | [2] 1.01 | [3] 0.995 | [4] 1 | [5] 1.05 | [6] 0.985 | [7] 0.999 | [8] 0.856 | [9] 0.993 | [10] 0.998 | [11] 0.989 | S. cerevisiae deletion strains, locus YKL190W, strain CNB1, hits give low values 0.989 | [13] 0.999 | [14] 0.947 | [16] 0.975 | [17] 1 | [18] 0.961 | [19] 1.02 | [20] 0.979 | [21] 0.994 | [22] 0.997 | [23] 0.915 | [24] 1.02 | [25] 0.906
